The list is not random: actives were taken first. Their share in the collection is about 4.1%.
hgDAF-12 ag – activates the H. glycines DAF-12 receptor ligand-binding domain. HEK293 GAL4-hgDAF12 UAS-luciferase reporter, agonist luminescence; normalized to butyrate control. activation, % at 6.8 µM. 1.8% of 370,000 active. AID 687014;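 active means activation above a cutoff set at the mean of all screened compounds plus 3 SD, cut at about 10% in these data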;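 further: 0% = DMSO wells and 100% = sodium butyrate wells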
hcDAF-12 act – H. contortus DAF-12 activation, primary screen; 1.4% of 370,000 active; AID 652067; activation, % at 6.8 µM; HEK293 hcDAF-12 lit1-tk-luc reporter, luminescence; 0% DMSO, 100% Δ7-dafachronic acid;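 active means activation above the mean of all tested compounds plus 3 SD, cut at about 5.5% in these data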;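 further: 100% = response to 3 µM Δ7-dafachronic acid high control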
DAX1 inh-1 – inhibitors of DAX1 repression of SF-1 activated StAR promoter; HEK293T StAR-luciferase reporter, SF-1/DAX-1 repression relief; inhibition, % at 6.8 µM; 1.1% of 370,000 active; AID 652010;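 active means inhibition above the mean over all tested compounds plus 3 SD, cut at about 3.6% in these data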;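 further: 0% = DAX-1 cells with DMSO and 100% = cells lacking DAX-1 with DMSO; higher inhibition means more luminescence from relief of DAX-1 repression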
PolyA inh – yeast polyadenylation inhibition. S. cerevisiae SKY197-pL101 polyadenylation reporter, beta-gal luminescence; efflux-impaired pdr1/pdr3 knockout yeast; score 100 = 6 SD above DMSO. activity score, % at 12 µM. 0.02% of 300,000 active. AID 1875;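 active means lowest replicate activity score at least 50, where 100 means six control SD above control mean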;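 further: yeast exposed to compound for 9 h at 30 °C; higher score means more reporter readthrough which indicates perturbed polyadenylation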
DAX1 inh-2 – inhibits human nuclear receptor DAX1 | AID 504766 | inhibition, % at 6.75 µM | 0.99% of 340,000 active | HEK293 Gal4-DAX1 luciferase reporter, luminescence;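 active means inhibition above the mean over all tested compounds plus 3 SD, cut at about 4.2% in these data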;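 further: 0% = DAX1-transfected cells with DMSO and 100% = empty-vector control cells with DMSO; inhibition shows as a rise in luminescence from relieved DAX1 repression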
Target sequence (P51843 207-470 limits assumed): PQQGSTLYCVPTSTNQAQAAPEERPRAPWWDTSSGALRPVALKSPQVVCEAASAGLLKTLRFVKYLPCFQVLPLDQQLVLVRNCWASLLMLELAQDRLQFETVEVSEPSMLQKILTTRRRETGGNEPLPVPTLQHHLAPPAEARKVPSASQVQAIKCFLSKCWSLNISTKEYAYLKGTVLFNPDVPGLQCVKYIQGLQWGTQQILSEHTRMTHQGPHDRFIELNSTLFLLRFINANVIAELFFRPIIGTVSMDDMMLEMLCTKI
ssDAF12 agonist – activates DAF-12 receptor from parasite S. stercoralis. HEK293 ssDAF-12/GRIP1 lit1-tk-luc reporter, luminescence; % of 3 µM dafachronic acid response. activation, % at 6.8 µM. 1% of 370,000 active;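 active means activation above the mean over all tested compounds plus 3 SD, cut at about 0.9% in these data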;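 further: 0% = DMSO-only wells and 100% = 3 µM delta7-dafachronic acid wells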
* hit, by the source's call; x = no result given.

SMILES	hgDAF-12 ag	hcDAF-12 act	DAX1 inh-1	PolyA inh	DAX1 inh-2	ssDAF12 agonist
CCSc1nnc(NC(=O)c2ccc3c(c2)OCO3)s1	6	1	2	8	2	0
CS(=O)(=NS(=O)(=O)c1ccc(Cl)cc1)c1ccccc1 (stereo not given)	3	0	0	13	4.3*	-2
COCCCn1c(=O)/c(=C/c2ccccc2OC(F)F)s/c1=C(\C#N)C(=O)NCCOC	2	0	-1	x	0	-2
CCCc1nnc(SCC(=O)N(CC)CC)n1CC1CCCO1 (stereo not given)	-2	0	0	-12	5.5*	-1
COC(=O)c1cc2c(c3c4ccccc4n(S(=O)(=O)c4ccccc4)c13)C(=O)N(Cc1ccco1)C2	1	2	-2	x	x	0
C/C(=N\NC(=O)c1cccc(C)c1)c1cccc(NC(=O)c2ccco2)c1	8	1	0	-5	2	-1
Clc1cccc(/C=N/Nc2nc(Cl)nc3ccccc23)c1	5	6.6*	2	-5	4	0
COCCNC(=O)c1cn(C)c2ccc(S(=O)(=O)N(C)C3CCCCC3)cc2c1=O	-2	-1	0	x	6.5*	-1
Cc1oc(=O)c(NC(=O)c2ccccc2)cc1C(N)=O	-1	1	0	x	x	0
Cc1cccc2nc(-c3ccccc3)c(-c3ccc(CN4CCC5(CC4)CNc4ccccc45)cc3)nc12	3	0	0	x	x	0
CC(C)(C)N(NC(=O)Nc1cccc(F)c1)C(=O)c1ccccc1Cl	0	0	0	x	x	-1
COC(=O)C1=C(C)N(C)C(=NCc2ccccc2)NC1c1ccc(F)cc1 (stereo not given)	2	0	0	x	x	0
COC(=O)[C@]12C[C@H](CC(=O)N3CCCC3)C(=O)N(Cc3ccco3)C1=C[C@H](C(C)(C)C)O[C@@H]2C	0	-1	-1	x	x	-2
c1ccc(CCCNc2ncnc3nc[nH]c23)cc1	4	-2	0	-1	1	-1
CCN1CCN(c2ccc(NC(=O)c3ccc(Br)o3)cc2)CC1	11*	3	3.7*	23	1	1.1*
Cc1cc(/C=C2/NC(=O)N(Cc3ccccc3F)C2=O)c(C)n1-c1ccccn1	5	4	0	-2	-1	1.3*
Cn1c(COc2ccc([N+](=O)[O-])cc2)nnc1SCC(=O)NCC1CCCO1 (stereo not given)	0	-2	0	18	-1	1.0*
CCCN1CCN(CCCNC(=O)Cn2cc3c(n2)CCCC3)CC1	3	1	1	-7	1	-1
Cn1c2ccccc2c2nnc(NN)nc21	2	5.7*	1	-2	1	0
COc1ccccc1/C=C/C1(C(=O)NC2CCCC2)CC(=O)N1c1ccccc1 (stereo not given)	0	-2	-1	-8	4.9*	-2
O=C(NCSc1ccnc(SCNC(=O)c2ccccc2)n1)c1ccccc1	-1	2	1	-6	-1	0
COc1ccc(S(=O)(=O)N2CCCC(C(=O)NCCC(C)C)C2)cc1 (stereo not given)	-2	0	0	19	0	-1
Cn1nccc1C(=O)N/N=C/c1cccnc1	2	2	0	-20	4.3*	0
CN(C)/C=N/c1ncnc2c1cnn2-c1ccc(C(F)(F)F)cn1	11*	4	1	29	1	0
COc1ccc(N2CCN(C3CCCN(C(=O)c4cccc(C)n4)C3)CC2)cc1 (stereo not given)	-2	-1	1	-1	-1	-1
SMILES	hgDAF-12 ag	hcDAF-12 act	DAX1 inh-1	PolyA inh	DAX1 inh-2	ssDAF12 agonist
COc1ccccc1NC(=S)N1CCC(C(=O)c2ccc(F)cc2)CC1	0	0	0	9	5.6*	-1
c1cnc2ncc3sccc3c2c1	2	2	0	5	0	-1
O=C(Nc1ccc(OCC(=O)N2CCOCC2)cc1)Nc1cccc(Cl)c1	4	-1	0	18	-1	-2
O=C(N/N=C1\CCCc2oc(C(=O)O)cc21)c1ccccc1	11*	2	1	7	0	1.7*
N#Cc1c(NC(=O)c2cccnc2)sc2c1CCC2	6	0	0	-1	-1	-1
CC1=N/C(=C\c2ccc([N+](=O)[O-])cc2)C(=O)N1c1ccc(C)c(Cl)c1	1	0	0	x	x	-2
O=C(CSc1nc2c([nH]c3ccccc32)c(=O)n1-c1ccccc1)N1CCOCC1	3	6.0*	0	5	0	-1
Cc1ccc2[nH]cc(CCNC(=O)CN3C(=O)c4ccccc4C3=O)c2c1	-2	-1	1	-6	-1	-2
Cn1c(Cl)c(C(=O)Nc2ccccc2)c2ccccc21	3	6.5*	0	x	-1	0
OC(COc1ccc2ccccc2c1Cl)CN1CCOCC1 (stereo not given)	12*	1	2	12	2	-1
O=C(COC(=O)c1cccc(-n2cnnn2)c1)Nc1c(Cl)cccc1C(F)(F)F	-2	-1	3.9*	1	0	-1
COc1ccc2cc3cc(C(=O)Nc4ccc(F)cc4)sc3nc2c1	4	1	x	x	x	-1
Cc1nc2ccccc2c2oc(C(=O)NCCCN3CCCC3=O)cc12	-2	-1	-1	-8	1	0
CCCCNC(=O)c1ccc2nc(CC)c(N(CC)CCN(C)C)n2c1	2	0	1	x	x	0.9*
Cc1ccc(C(=O)Nc2nc(=O)n(C)s2)cc1	6	5	1	12	5.6*	-1
O=[N+]([O-])c1ccc(NN=CCCc2ccccc2)nc1	13*	1	1	x	1	0
CCN1/C(=C/C=C/c2sc3ccccc3[n+]2CC)Sc2ccccc21	x	x	x	93*	-4	x
CCCCCCn1cnc2c(oc3nc4c(cc32)CCCC4)c1=O	7	0	1	9	-1	-1
CCc1c(C)nc2cc(-c3ccc(Cl)cc3)[nH]n2c1=O	11*	3	2	-20	4.8*	0
c1ccc(-c2csc(Nc3ncccn3)n2)cc1	9	6	2	5	2	-1
O=C(c1ccccc1)c1c[nH]c2ccccc12	4	1	0	-7	2	-1
CC(C)C[C@H]1CNC(=S)N1CC1CCN(CCC2CCCC2)CC1	3	0	3	x	-1	-1
O=C(Nc1ccc(Cl)cc1)c1ccc(OCC2CCCO2)cc1 (stereo not given)	13*	0	0	-5	-2	-1
CCOC(=O)CSc1nc2ccccc2c(=O)n1NC(=O)c1ccccc1	11*	4	3.9*	1	0	1.1*
